Source: PubChem BioAssay (several laboratories)
Compounds with a hit are over-represented: about 3.3% of the library has one in this group of screens.
sPLA2-III inh: human group III sPLA2 inhibitors, primary screen, biochemical, QFRET, BODIPY PC-A2 liposome substrate. inhibition, % at 12.2 µM. Group 3 secretory phospholipase A2 (Homo sapiens), Q9NZ20. QFRET BODIPY PC-A2 liposome hydrolysis, fluorescence. AID 743126, 2013. actives 0.56% (n = 370,000);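 active = inhibition above mean plus 3 SD of compounds lying within the high and low control bounds, cut at about 19% in these data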;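 note: 0% = median of test compound wells and 100% = no enzyme DMSO wells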
Target sequence (Q9NZ20 whole entry, looked up): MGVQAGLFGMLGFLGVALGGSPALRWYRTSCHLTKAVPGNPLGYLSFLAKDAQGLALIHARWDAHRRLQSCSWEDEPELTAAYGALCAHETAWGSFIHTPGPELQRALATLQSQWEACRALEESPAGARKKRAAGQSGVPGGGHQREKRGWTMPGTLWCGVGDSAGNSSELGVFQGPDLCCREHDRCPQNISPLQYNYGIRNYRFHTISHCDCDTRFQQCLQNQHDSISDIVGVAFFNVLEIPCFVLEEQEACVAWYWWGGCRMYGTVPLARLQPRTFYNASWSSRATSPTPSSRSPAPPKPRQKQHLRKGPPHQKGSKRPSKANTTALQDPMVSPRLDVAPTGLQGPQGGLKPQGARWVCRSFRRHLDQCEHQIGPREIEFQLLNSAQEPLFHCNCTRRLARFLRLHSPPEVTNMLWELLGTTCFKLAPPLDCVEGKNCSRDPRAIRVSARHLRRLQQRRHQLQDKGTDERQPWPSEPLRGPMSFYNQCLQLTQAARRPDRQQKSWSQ
UBC9 SUMO inh: inhibitors of in vitro SUMOylation cascade, primary screen, biochemical, HTRF, uHTS; HTRF SUMOylation assay, SAE1/SAE2 + UBC9; inhibition, % at 35 µM; SUMO-conjugating enzyme UBC9 (Homo sapiens), P63279; actives 0.36% (n = 290,000); in the data active = inhibition above about 50%, passing the limit was not always enough
GRIN3A LBD mod: binders of NR3A ligand-binding domain, primary screen, biophysical, differential scanning fluorimetry, uHTS | Glutamate receptor ionotropic, NMDA 3A (GRIN3A) ligand-binding domain | NR3A LBD differential scanning fluorimetry, Tm shift; 0% = protein alone, 100% = glycine-bound protein | Tm shift relative to glycine control, % at 25 µM | actives 2.5% (n = 340,000);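 active = melting temperature shift of at least 10% of the positive control shift, at one fixed dose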
UBC13 polyUb: UBC13 polyubiquitin chain formation inhibitors, primary screen, biochemical, TR-FRET, uHTS. Ubiquitin-conjugating enzyme E2 N (Homo sapiens), P61088. inhibition, % at 20 µM. actives 0.47% (n = 330,000); in the data active = inhibition above about 45%, passing the limit was not always enough
Target sequence (P61088 whole entry, looked up): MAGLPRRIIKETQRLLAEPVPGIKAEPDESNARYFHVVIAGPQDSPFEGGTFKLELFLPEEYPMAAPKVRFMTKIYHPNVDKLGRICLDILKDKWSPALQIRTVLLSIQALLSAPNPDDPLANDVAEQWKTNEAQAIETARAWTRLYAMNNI
hGIII sPLA2 conf: human group III sPLA2 inhibitors, confirmation, biochemical, QFRET, triplicate. actives 34% (n = 2,000). inhibition, % at 12.2 µM. AID 743280, 2014. recombinant hGIII-sPLA2, BODIPY PC-A2 QFRET fluorescence. shares compounds with sPLA2-III inh;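 active = mean inhibition across triplicates above the hit cutoff set in the earlier primary screen, cut at about 19% in these data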;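 note: 0% = enzyme with DMSO and 100% = DMSO wells lacking enzyme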
BODIPY interf: 535nm fluorescence optical interference, confirmation, artefact control for HGIII-sPLA2 inhibitor project, biochemical, QFRET | BODIPY FL product fluorescence interference | inhibition, % at 12.2 µM | actives 8.5% (n = 2,000) | shares compounds with sPLA2-III inh;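 active = average inhibition above the solvent-only control mean plus 3 SD, cut at about 6% in these data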;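 note: 0% = DMSO with substrate plus product and 100% = DMSO with substrate alone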
BODIPY interf DR: 535nm fluorescence optical interference, dose response, artefact control for HGIII-sPLA2 inhibitor project, biochemical, QFRET; shares compounds with sPLA2-III inh; BODIPY FL product fluorescence interference, cell-free; IC50, µM; 240 tested, under 10 active; AID 743455, 2014;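 active = IC50 at or below 10 µM; inactive = IC50 above 10 µM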
* = called active by the depositor; . = no result shown; ! = a repeat was not active.

SMILES | sPLA2-III inh | UBC9 SUMO inh | GRIN3A LBD mod | UBC13 polyUb | hGIII sPLA2 conf | BODIPY interf | others
Cc1cc(SCC(=O)NN=C2CCN(C(C)C)CC2)c(C)cc1Br | 22* | -2 | -2 | 10 | 4 | -16
COc1cc(N=c2ssnc2Cl)c(OC)cc1Cl | 23*! | 2 | 19* | 12 | 33* | 1 | BODIPY interf DR=>122
CC(=NO)C1CCC2C3CCC4=CC(=NO)CCC4(C)C3C(O)CC12C (stereo not given) | -6 | . | 0 | . | . | .
CCC[C@H]1[C@@H](OC(=O)NCc2cccnc2)CC[C@@]23CCCN2C(=O)CCC[C@@H]13 | 6 | . | . | . | . | .
Cc1oc2cc3oc(=O)c(CCC(=O)N(C)CC(=O)O)c(C)c3cc2c1C | 23* | 28 | 0 | 4 | 6 | -4
CC12CCC(C(=O)N(CSC(=S)N/N=C\c3ccccc3O)C1=O)C2(C)C (stereo not given) | 28* | 32 | -5 | -106 | 36* | 4
COC(=O)[C@]12C[C@H](CC(=O)NCC34CC5CC(CC(C5)C3)C4)C(=O)N(Cc3ccc(Cl)cc3Cl)C1=C[C@H](C(C)(C)C)O[C@@H]2C | -2 | . | . | . | . | .
O=Cc1nc(Nc2cc(F)cc(F)c2)nc(NC2CCCC2)n1 | 28* | . | . | . | 23* | -8
CC(=NNC(=S)Nc1cccc(Cl)c1)c1ccccn1 | 20* | . | -8 | . | 38* | 4
Cc1ccccc1NC(=O)Nc1nc(C(N)c2ccccc2)cs1 (stereo not given) | 22* | . | . | . | 1 | -3
O=C(NNc1nc(-c2ccccc2)cs1)c1ccccc1 | 35* | 3 | -1 | -3 | 33* | 7.3*
CCC(C)NC(=S)N(Cc1cc2cc(C)ccc2n2nnnc12)CC(C)(C)NC(C)C (stereo not given) | 21* | 9 | 2 | 8 | 6 | -8
CC(C)c1onc(C(=O)N(C)Cc2ccccc2)c1[N+](=O)[O-] | 22* | -21 | -7 | 11 | -5 | 1
Nc1ccc(C(=O)Oc2ccc([N+](=O)[O-])cc2)cc1 | 23* | 20 | 2 | -3 | 3 | -3
NC(=S)N/N=C/c1c(O)c(Br)cc2oc3c(c12)CCCC3 | 33* | 18 | 10* | 13 | 31* | 6.2*
Cc1ccc(OCC(=O)NNC(=O)Nc2ccc(Cl)cc2)c(Br)c1 | -12 | . | -2 | 2 | . | .
COc1ccccc1N(C(C)=O)C1=C(Cl)C(=O)c2ccccc2C1=O | 21* | . | . | . | 38* | 6 | BODIPY interf DR=>122
CN(C)N1C(N)=C(C#N)C(c2cccc([N+](=O)[O-])c2)C2=C1CC(C)(C)CC2=O (stereo not given) | 20* | 0 | -1 | -2 | 0 | -6
S=C(Nc1ccccc1)N1CCCCC1 | 0 | 5 | 0 | -2 | . | .
O=C(Nc1ccc([N+](=O)[O-])cn1)c1cccnc1 | 20* | -4 | 2 | -14 | 5 | -4
CN[C@H]1C[C@H]2c3[nH]c4c(-c5cccc(C)c5)cccc4c3CCN2C(=O)[C@H]1[C@H](C)O | -10 | . | . | . | . | .
CCN(C(=O)[C@@H](C)[C@@H](O)c1ccc(C(C)=O)cc1)c1ccccc1 | 9 | . | . | . | . | .
O=C(Nc1ccc2ccccc2c1)c1ccccc1Cl | 2 | . | . | . | . | .
CN(C)c1cccc(C(=O)NNC(=S)NC2CC3CCC2C3)c1 (stereo not given) | 20* | -68 | 0 | 3 | 25* | 3
C[C@H]1[C@@H](NC(=O)C2CCC2)CC[C@@]23CCCN2C(=O)CCC[C@@H]13 | 1 | . | . | . | . | .
SMILES | sPLA2-III inh | UBC9 SUMO inh | GRIN3A LBD mod | UBC13 polyUb | hGIII sPLA2 conf | BODIPY interf | others
COc1cccc(-c2nc(NC(C)(C)C)c3ccccc3n2)c1O | -4 | 13 | -6 | -14 | . | .
Cc1cc(C)nc(SCc2cn3cc(Cl)ccc3n2)n1 | 21* | -10 | 0 | -1 | 3 | -9
COc1ccc(Cc2noc(-c3ccc([N+](=O)[O-])cc3)n2)cc1OC | 21* | -1 | -2 | -8 | 1 | -7
CC1CCCCN1C(=S)NCCc1ccccc1 (stereo not given) | 22* | 2 | 0 | -3 | 9 | -6
Cc1cccc2nc(CSC(=N)N)c(Br)n12 | 24* | -9 | -1 | 4 | 11 | -11
CCCCOCCCNC(=O)C[C@H]1C[C@@]2(C(=O)OC)C(=C[C@H](COCc3ccccc3)O[C@@H]2C)N(CCc2ccc(OC)c(OC)c2)C1=O | -13 | . | . | . | . | .
COc1cccc(C(=O)Nc2ccc3[nH]ncc3c2)c1 | 0 | 13 | 3 | 5 | . | .
CCCNC(=O)C1CC(=O)N(c2ccc(OCc3ccc(Cl)cc3)cc2)C1 (stereo not given) | 6 | -1 | -2 | 2 | . | .
CCNc1oc(-c2cccc3ccccc23)nc1C#N | 6 | 27 | -2 | 20 | . | .
CC(=O)c1ccc(NC(=O)COC(=O)c2c3c(nc4ccccc24)/C(=C\c2cccs2)CCC3)cc1 | -7 | 21 | 4 | -17 | . | .
COc1ccccc1NC(=S)NNC(=O)c1nn(C)c(C)c1Cl | 34* | -10 | -1 | -20 | 46* | 1 | BODIPY interf DR=>122
CCOC(=O)c1nccnc1C(=O)Nc1cccc(C(F)(F)F)c1 | 7 | 6 | 6 | -14 | . | .
Nc1nc(N)c2cc(CNc3ccc(Cl)c(Cl)c3)ccc2n1 | 23* | . | . | . | 11 | -14
Cc1ccc(F)cc1NC(=S)NCCc1ccccc1 | 22* | 10 | -2 | -10 | 20* | -5
COc1ccc(CN2C(=O)[C@@](O)(c3cccn3C)c3cc(F)ccc32)cc1 | -12 | . | . | . | . | .
COc1ccc(NC(=S)N2CCN(c3ccc4c(c3)C3CCN(C(=O)OCc5ccccc5)C4C3)CC2)c(OC)c1 (stereo not given) | 25* | . | . | . | 5 | -22
Cc1ccc(Cn2nnc3c2-c2cc(F)ccc2S(=O)(=O)N(C(C)(C)C)C3)cc1 | 5 | . | . | . | . | .
O=C(NN1C(=O)/C(=C/c2ccc(O)cc2)SC1=S)c1cccc(O)c1 | -61 | 4 | 10 | -81 | . | .
CCN(CC)S(=O)(=O)c1ccc2[nH]c(=O)cc(C(=O)Nc3ccc(C)cc3)c2c1 | -9 | 16 | 0 | -8 | . | .
CCn1cc(CNC(=O)c2c(-c3c(Cl)cccc3Cl)noc2C)c(C)n1 | 21* | 7 | -7 | 5 | 0 | -1
